Experiment in all cases: DAPPL (digital affinity profiling via proximity ligation, sequencing); 10 mM Tris-HCl pH 7.5, 50 mM NaCl, 1 mM DTT, 4% glycerol, room temperature, 30 min; GST-TFs on glutathione beads, 16-mer random dsDNA library, 0.1% formaldehyde crosslink after washing; high values mean tight binding
Common to all, as to conditions: protein: recombinant; tags: N-terminal GST; dsDNA, one strand shown

The target in assay [1] is T1, FLI1 (Homo sapiens, UniProt Q01543 1-452).
T1 sequence: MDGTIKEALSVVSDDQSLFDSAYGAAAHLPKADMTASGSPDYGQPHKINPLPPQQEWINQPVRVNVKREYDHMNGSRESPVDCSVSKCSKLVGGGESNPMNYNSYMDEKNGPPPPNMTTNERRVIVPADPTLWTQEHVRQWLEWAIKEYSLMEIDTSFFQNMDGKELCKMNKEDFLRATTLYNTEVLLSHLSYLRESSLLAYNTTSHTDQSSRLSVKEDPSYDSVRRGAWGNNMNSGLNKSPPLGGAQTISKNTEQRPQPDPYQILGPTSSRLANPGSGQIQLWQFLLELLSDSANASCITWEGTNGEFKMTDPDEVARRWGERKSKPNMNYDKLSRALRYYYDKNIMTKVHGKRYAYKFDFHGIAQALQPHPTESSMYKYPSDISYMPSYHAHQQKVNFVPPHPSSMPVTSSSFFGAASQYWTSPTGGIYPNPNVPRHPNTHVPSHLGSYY
In outline:
(§1)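 Binding signal is each hexamer's read frequency for a factor divided by its frequency in the tag-only sample. The factors were GST-fused human transcription factors from yeast, captured on glutathione beads, DNA-barcoded and pooled with that sample. Pools were incubated with 200 nmole of a random double-stranded 16-mer DNA library in Tris/NaCl/DTT/glycerol buffer at room temperature for 30 min, then washed, crosslinked with 0.1% formaldehyde, proximity-ligated with BsaI/T4 ligase (1 h, 37 °C), PCR-amplified and sequenced on an Illumina NextSeq500.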

The target of assay [2] is T2, ELK1 (Homo sapiens, UniProt P19419 1-428).
T2 sequence: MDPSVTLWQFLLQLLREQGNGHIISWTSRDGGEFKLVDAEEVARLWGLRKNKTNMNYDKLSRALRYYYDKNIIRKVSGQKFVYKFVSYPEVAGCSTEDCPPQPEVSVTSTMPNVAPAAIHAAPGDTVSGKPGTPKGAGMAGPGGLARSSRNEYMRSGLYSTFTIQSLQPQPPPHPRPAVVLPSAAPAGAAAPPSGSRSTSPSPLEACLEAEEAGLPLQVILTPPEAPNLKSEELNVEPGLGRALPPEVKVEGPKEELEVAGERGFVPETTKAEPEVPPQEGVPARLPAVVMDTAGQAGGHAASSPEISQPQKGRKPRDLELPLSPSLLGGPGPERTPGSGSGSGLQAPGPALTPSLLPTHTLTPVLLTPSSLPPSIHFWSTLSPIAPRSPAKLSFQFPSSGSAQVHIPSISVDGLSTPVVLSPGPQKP
In outline:
as §1

In assay [3] the target is T3, GABPA (Homo sapiens, UniProt Q06546 1-454).
T3 sequence: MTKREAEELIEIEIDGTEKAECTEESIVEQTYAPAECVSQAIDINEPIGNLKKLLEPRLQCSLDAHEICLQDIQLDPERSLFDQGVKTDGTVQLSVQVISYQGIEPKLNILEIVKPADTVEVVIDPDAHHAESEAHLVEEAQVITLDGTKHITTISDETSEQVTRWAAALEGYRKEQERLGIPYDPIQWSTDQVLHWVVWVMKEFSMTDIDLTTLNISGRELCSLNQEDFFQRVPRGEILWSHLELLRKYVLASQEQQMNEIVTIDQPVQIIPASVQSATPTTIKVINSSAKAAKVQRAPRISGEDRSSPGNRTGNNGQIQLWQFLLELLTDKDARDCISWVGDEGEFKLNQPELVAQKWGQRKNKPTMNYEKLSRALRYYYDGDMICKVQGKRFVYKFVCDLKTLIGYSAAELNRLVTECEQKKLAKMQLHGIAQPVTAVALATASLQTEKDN
Put shortly: as §1

The target of assay [4] is T4, ERG (Homo sapiens, UniProt P11308 1-479).
T4 sequence: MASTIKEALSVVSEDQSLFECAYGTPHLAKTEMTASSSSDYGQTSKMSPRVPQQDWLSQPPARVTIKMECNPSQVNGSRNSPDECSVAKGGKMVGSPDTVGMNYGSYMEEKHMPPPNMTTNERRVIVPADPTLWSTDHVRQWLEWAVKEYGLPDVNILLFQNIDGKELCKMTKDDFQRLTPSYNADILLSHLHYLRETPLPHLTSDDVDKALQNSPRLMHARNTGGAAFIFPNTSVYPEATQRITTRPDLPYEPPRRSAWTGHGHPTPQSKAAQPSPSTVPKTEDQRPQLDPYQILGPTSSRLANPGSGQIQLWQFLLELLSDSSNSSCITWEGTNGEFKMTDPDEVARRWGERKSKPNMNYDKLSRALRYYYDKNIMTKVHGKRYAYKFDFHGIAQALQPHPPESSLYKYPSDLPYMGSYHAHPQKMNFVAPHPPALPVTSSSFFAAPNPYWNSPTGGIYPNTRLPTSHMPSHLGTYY
In outline:
as §1

Assay [5] deals with ELF1 (Homo sapiens, UniProt P32519 1-619). In outline: as §1
Chain of ELF1 (P32519 whole entry): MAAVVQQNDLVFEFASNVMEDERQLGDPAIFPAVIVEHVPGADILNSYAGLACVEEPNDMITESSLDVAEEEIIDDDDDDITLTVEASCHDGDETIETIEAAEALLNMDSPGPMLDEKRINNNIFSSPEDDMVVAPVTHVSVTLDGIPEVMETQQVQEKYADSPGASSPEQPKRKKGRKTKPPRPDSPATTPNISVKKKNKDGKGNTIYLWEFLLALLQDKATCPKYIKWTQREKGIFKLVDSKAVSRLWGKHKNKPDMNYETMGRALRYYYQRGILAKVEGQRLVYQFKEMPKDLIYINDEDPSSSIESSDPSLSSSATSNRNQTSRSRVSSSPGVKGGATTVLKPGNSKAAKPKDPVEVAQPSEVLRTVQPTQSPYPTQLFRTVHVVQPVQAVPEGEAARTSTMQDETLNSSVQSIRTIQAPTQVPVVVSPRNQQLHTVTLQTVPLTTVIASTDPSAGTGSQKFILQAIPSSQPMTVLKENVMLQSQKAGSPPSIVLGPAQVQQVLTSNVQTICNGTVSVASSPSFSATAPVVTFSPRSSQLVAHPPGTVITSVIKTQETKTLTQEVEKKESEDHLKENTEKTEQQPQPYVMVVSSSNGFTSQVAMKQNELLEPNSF
Assay [6] deals with T5, EHF (Homo sapiens, UniProt Q9NZC4 1-300).
T5 sequence: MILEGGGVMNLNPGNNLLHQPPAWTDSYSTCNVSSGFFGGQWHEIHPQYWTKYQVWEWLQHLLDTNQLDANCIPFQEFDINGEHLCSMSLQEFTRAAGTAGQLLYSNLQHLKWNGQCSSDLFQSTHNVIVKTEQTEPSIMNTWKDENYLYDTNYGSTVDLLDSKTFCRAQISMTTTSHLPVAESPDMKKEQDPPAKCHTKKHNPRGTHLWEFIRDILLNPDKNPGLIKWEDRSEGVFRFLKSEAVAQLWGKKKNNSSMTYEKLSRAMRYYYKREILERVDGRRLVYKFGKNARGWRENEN
In outline: as §1

For assay [7], the target named is SPI1 (Homo sapiens, UniProt P17947 1-270). Put shortly:
as §1

Assay [8] addresses SPIB (Homo sapiens, UniProt Q01892 1-262). Put shortly:
as §1

Assay [9] deals with T6, ELK3 (Homo sapiens, UniProt P41970 1-407).
T6 sequence: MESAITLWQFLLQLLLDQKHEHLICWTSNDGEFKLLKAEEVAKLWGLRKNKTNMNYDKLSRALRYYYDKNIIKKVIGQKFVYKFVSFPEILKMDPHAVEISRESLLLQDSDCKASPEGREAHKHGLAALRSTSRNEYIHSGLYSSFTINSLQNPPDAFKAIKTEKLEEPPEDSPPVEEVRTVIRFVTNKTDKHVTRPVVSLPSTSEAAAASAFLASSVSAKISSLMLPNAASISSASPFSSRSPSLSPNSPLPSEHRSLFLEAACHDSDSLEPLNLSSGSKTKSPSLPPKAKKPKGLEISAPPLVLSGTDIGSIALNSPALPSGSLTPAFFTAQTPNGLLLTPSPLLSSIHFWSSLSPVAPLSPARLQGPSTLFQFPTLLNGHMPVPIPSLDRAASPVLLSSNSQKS
In outline:
as §1

In assay [10] the target is T7, FEV (Homo sapiens, UniProt Q99581 1-238).
T7 sequence: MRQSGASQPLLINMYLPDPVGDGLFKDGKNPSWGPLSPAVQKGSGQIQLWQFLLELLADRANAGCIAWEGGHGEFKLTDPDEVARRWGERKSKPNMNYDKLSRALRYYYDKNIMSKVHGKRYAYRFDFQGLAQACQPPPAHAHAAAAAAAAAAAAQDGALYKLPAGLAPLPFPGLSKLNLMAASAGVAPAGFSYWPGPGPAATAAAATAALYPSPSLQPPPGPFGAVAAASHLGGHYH
Put shortly:
as §1

In assay [11] the target is ETV5 (Homo sapiens, UniProt P41161 1-510). Put shortly:
as §1

Assay [12] concerns the target T8, SPIC (Homo sapiens, UniProt Q8N5J4 1-248).
T8 sequence: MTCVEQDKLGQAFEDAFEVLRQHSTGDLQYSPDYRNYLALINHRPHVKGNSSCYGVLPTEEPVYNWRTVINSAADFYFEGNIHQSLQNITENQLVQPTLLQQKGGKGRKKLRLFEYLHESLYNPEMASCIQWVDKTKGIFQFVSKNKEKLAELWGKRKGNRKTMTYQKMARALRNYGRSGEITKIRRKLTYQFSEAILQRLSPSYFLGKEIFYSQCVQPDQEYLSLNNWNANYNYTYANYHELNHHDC
Put shortly:
as §1

For assay [13], the target named is ELF4 (Homo sapiens, UniProt Q99607 1-663). Put shortly: as §1
Chain of ELF4 (Q99607 whole entry): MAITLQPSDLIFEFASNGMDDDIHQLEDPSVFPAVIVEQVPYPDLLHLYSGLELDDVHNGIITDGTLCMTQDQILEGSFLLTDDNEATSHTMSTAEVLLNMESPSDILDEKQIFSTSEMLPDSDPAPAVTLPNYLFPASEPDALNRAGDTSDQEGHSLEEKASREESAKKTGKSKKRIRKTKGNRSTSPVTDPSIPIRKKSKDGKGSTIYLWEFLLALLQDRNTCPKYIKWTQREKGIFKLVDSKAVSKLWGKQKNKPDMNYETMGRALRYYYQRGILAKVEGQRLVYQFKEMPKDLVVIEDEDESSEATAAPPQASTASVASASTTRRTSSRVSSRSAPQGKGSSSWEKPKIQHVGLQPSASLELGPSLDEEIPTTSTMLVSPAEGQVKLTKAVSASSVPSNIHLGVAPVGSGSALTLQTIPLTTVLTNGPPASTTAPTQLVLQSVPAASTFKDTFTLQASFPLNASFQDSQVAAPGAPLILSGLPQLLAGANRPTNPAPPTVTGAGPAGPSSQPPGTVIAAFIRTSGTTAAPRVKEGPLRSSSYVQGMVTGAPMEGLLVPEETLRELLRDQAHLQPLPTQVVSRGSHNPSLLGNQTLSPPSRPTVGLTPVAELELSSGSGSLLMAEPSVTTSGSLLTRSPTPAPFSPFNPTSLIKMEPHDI
In assay [14] the target is T9, ELK4 (Homo sapiens, UniProt P28324-2 1-405).
T9 sequence: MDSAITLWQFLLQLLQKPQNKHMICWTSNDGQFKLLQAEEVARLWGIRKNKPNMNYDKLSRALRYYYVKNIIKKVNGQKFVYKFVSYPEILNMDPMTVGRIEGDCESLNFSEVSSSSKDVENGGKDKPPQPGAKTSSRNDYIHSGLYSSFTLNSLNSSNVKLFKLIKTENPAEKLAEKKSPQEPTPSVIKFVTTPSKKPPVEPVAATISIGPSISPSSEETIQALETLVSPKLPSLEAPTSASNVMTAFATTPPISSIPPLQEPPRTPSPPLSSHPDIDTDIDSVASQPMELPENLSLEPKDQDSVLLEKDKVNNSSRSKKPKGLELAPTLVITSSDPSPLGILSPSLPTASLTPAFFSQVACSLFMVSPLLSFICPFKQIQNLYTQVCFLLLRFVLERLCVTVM
Put shortly: as §1

The target in assay [15] is T10, ETV2 (Homo sapiens, UniProt O00321 1-342).
T10 sequence: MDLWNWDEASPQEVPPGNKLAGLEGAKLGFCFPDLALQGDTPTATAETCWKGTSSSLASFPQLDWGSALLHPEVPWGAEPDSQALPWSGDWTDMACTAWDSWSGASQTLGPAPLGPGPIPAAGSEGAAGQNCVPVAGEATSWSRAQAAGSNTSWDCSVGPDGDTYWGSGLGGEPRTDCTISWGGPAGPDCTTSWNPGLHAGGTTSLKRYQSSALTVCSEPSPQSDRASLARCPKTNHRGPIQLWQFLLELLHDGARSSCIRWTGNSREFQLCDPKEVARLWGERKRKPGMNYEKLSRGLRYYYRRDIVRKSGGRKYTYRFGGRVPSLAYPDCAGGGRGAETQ
In outline: as §1

The target in assay [16] is T11, ELF3 (Homo sapiens, UniProt P78545 1-371).
T11 sequence: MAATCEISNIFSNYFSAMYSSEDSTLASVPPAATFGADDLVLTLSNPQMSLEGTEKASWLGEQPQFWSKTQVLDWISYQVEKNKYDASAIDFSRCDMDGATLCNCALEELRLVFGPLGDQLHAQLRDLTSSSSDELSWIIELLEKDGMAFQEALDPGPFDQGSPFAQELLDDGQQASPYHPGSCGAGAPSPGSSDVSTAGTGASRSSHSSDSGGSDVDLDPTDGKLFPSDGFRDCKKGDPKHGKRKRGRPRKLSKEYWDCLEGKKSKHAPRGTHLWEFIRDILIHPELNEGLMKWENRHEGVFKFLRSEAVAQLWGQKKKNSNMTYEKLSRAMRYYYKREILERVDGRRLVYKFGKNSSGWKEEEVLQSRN
Put shortly: as §1

For assay [17], the target named is CRX (Homo sapiens, UniProt O43186 1-299). In outline: as §1
Chain of CRX (O43186 whole entry): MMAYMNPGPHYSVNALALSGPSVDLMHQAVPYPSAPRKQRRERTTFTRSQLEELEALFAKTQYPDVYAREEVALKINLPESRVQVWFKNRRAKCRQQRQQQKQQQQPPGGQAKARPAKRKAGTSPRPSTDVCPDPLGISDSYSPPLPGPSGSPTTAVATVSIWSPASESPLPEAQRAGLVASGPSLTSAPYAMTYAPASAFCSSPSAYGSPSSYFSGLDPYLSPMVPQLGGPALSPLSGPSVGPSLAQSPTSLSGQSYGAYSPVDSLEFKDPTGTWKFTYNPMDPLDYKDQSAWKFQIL
For assay [18], the target named is ETV1 (Homo sapiens, UniProt P50549 1-477). In outline: as §1
Chain of ETV1 (P50549 whole entry): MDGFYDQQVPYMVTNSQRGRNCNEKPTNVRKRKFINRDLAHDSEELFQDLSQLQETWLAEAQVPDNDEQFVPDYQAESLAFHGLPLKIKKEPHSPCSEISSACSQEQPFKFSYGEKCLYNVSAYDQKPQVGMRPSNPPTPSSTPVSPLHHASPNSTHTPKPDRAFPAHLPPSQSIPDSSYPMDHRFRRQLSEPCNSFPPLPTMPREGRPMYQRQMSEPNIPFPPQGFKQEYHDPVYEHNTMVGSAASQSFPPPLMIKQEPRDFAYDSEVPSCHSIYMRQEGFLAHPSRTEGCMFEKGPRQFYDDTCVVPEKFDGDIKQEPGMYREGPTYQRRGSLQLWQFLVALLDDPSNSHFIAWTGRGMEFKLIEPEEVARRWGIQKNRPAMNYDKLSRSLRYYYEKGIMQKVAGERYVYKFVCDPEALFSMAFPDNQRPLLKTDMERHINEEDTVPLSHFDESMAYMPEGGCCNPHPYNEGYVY

Chain of ETV5 (P41161 whole entry): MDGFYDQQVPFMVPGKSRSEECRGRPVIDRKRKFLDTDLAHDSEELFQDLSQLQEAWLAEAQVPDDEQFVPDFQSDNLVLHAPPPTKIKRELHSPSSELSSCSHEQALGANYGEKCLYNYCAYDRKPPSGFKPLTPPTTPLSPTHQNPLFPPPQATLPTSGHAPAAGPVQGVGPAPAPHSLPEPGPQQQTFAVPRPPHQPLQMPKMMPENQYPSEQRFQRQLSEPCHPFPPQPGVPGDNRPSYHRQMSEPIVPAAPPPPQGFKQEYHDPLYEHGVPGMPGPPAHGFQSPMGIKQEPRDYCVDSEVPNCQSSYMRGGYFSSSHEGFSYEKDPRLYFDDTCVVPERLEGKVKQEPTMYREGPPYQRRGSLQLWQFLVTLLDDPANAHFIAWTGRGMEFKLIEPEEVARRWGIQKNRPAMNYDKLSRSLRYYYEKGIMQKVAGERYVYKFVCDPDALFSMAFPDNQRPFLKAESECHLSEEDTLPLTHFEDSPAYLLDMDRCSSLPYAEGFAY
Chain of SPIB (Q01892 whole entry): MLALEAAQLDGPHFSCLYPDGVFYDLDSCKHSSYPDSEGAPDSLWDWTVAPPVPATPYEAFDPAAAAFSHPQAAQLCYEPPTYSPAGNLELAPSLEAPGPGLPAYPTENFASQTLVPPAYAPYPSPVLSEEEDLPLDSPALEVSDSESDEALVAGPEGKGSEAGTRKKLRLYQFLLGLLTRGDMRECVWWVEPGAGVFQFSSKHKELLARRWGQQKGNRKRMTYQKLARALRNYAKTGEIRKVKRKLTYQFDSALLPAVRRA

Take CTGACC: the binding signal is 1.4 fold enrichment (6-mer frequency, TF over GST control) in assay [1]; 1.41 fold enrichment (6-mer frequency, TF over GST control) in [2]; 1.41 fold enrichment (6-mer frequency, TF over GST control) in assay [3]; 1.23 fold enrichment (6-mer frequency, TF over GST control) in assay [4]; 1.46 fold enrichment (6-mer frequency, TF over GST control) in [5]; 1.59 fold enrichment (6-mer frequency, TF over GST control) in [6]. Also, the binding signal was 1.25 fold enrichment (6-mer frequency, TF over GST control) in assay [7]; 1.26 fold enrichment (6-mer frequency, TF over GST control) in assay [8]; 1.33 fold enrichment (6-mer frequency, TF over GST control) in [9]; 1.43 fold enrichment (6-mer frequency, TF over GST control) in [10]; 1.32 fold enrichment (6-mer frequency, TF over GST control) in [11]; 1.37 fold enrichment (6-mer frequency, TF over GST control) in assay [12]. Besides, the binding signal in assay [13] was 1.41 fold enrichment (6-mer frequency, TF over GST control); in [14], 1.31 fold enrichment (6-mer frequency, TF over GST control); in assay [15] it was 1.46 fold enrichment (6-mer frequency, TF over GST control); in assay [16] it was 1.51 fold enrichment (6-mer frequency, TF over GST control); in [17] it was 1.01 fold enrichment (6-mer frequency, TF over GST control); in assay [18], 1.43 fold enrichment (6-mer frequency, TF over GST control).

The record behind these values is PMC7862700, “An all-to-all approach to the identification of sequence-specific readers for epigenetic DNA modifications on cytosine”.
